Consider 48 compounds from ChEMBL document CHEMBL3433997, “St. Jude Leishmania screening dataset” (2016).

What all share (assay type): functional
Test [1] concerns the target Solute carrier family 2, facilitated glucose transporter member 1 (Homo sapiens) (UniProt P11166). As to the kind of experiment: ST_JUDE_LEISH: Cytotoxicity at 2uM final concentration against transgenic Leishmania Mexicana promastigotes LmGLUT1 that are glucose transport deficient and complemented with the human glucose transporter GLUT1. Activity is measured by DNA content using SYBR green in vitro.

Test [2] addresses Hexose transporter 1 (Plasmodium falciparum) (UniProt O97467). Put plainly: ST_JUDE_LEISH: Cytotoxicity at 2uM final concentration against transgenic Leishmania Mexicana promastigotes LmPfHT that are glucose transport deficient and complemented with the Plasmodium falciparum hexose transporter. Activity is measured by DNA content using SYBR green in vitro.
The target in test [3] is Glucose transporter (Leishmania mexicana) (UniProt O61059). Put plainly: ST_JUDE_LEISH: Cytotoxicity at 2uM final concentration against transgenic Leishmania Mexicana promastigotes LmGT2 that are glucose transport deficient and complemented with the L. Mexicana glucose transporter 2. Activity is measured by DNA content using SYBR green in vitro.

Sequence of Solute carrier family 2, facilitated glucose transporter member 1 (Homo sapiens) (P11166 whole entry): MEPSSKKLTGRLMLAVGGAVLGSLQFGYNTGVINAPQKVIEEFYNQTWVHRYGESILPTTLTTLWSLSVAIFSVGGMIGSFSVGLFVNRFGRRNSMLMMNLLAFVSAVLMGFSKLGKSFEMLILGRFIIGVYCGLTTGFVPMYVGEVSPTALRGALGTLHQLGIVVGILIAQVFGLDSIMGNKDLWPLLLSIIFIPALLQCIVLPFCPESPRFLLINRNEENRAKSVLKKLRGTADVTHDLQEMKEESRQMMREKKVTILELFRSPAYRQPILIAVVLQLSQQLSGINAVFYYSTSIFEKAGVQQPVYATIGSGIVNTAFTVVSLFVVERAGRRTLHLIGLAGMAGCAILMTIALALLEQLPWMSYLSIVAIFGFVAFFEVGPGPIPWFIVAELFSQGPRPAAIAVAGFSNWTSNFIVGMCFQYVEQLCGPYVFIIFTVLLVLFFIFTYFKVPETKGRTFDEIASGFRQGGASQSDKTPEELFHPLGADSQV

Take `CCN(CC)CCN(Cc1ccc(-c2ccc(C(F)(F)F)cc2)cc1)C(=O)Cn1cc(Cc2cnn(C)c2)c(=O)nc1/C=C/c1ccc(F)cc1`: the inhibition in test [1] worked out at 1.22%; in test [2], 1.54%; in test [3], 2.56%.
With `OC(CNc1ccnc(Nc2ccc(Cl)cc2)n1)c1cccc(C(F)(F)F)c1` (centres undefined), the inhibition was 1.93% in test [1], 2.79% in test [2] and 0.49% in test [3].
`Cc1cc2nc(-c3cc(-c4cccc(NS(C)(=O)=O)c4)cnc3N)[nH]c2cc1C`: the inhibition in test [1] was 1.13%; in test [2], 0.27%; in test [3] it was 0.05%.
`Cc1ccc(N2C(=O)C3C(C2=O)C2(c4ccccc4)C(=O)C3(c3ccccc3)C(c3ccccc3)=C2c2ccccc2)c(C)c1` (centres undefined): the inhibition was determined as 6.28% in test [1], 4.9% in test [2] and 3.25% in test [3].
Regarding `Cc1ccc(Cc2c[nH]c(NCCSCc3ccc(CN4CCOCC4)o3)nc2=O)cn1`, the inhibition in test [1] amounted to 2.52%; in test [2], 0.59%; in test [3], 3.98%.
As to `CCCCNC(=O)c1cc(CNC2CCCCC2)ccc1-c1cccc(CNCc2ccc(-c3ccccc3)cc2)c1`, the figures for the inhibition in test [1], in test [2] and in test [3] were 5.94%, 5.46% and 2.67%, respectively.
For the compound `O=c1cc(NCCCNCc2sc(Br)c(Br)c2Br)[nH]c2ccccc12`, the inhibition in test [1] came out at 10.5%; in test [2] it was 9.87%; in test [3] it was 10.4%.
As to `Oc1ccc2[nH]cc(C3CCN(CCCNCc4ccc(-c5ccccc5)cc4)CC3)c2c1`, the inhibition came out at 5.26% in test [1], 8.52% in test [2] and 2.61% in test [3].
The corresponding values for `CC(C)(CNCc1cccc(Oc2cccc(C(F)(F)F)c2)c1)c1nc(-c2ccnc(N)n2)c(-c2ccc(Cl)c(O)c2)[nH]1` are 6.03%, 6.79% and 7.44%.
Regarding `N#Cc1cc(C(=O)c2cc(Br)ccc2O)cn(-c2cc(Cl)cc(Cl)c2)c1=O`, the inhibition in test [1] was -3.11%; in test [2] it was 0.39%; in test [3], -3.61%.
Turning to `CC1CCCN(c2ccc(NC(=O)c3cccs3)cc2[N+](=O)[O-])C1` (centres undefined), the inhibition in test [1] was 1.22%; in test [2], 1.19%; in test [3] it was -1.43%.
As to `COC(=O)c1cc(OC2CCOC2=O)cc2c1OC(C)(C)O2` (centres undefined), the inhibition in test [1] came to 10.9%; in test [2], 12.7%; in test [3], 8.43%.
As to `COc1ccccc1N(C)CCNc1cc(C)nc(Nc2ccccc2)n1`, the inhibition in test [1] came out at 11.5%; in test [2], 8.65%; in test [3], 5.05%.
`N#Cc1ccc(N/C(=N\c2ccccc2Cl)NC2CCN(Cc3ccccc3)CC2)c(O)c1`: the inhibition in test [1] came out at 2.09%; in test [2], 2.49%; in test [3] it was 0.29%.
On the same counts, the results for `COc1cc(NC(=O)c2cc([N+](=O)[O-])ccc2NC(=O)CNC2CCCCC2C)cc(OC)c1` (centres undefined) are 7.57%, 2.04% and 1.96%.
`CCOC(=O)c1cc(Cl)ccc1OCCCON1C(=N)N=C(N)NC1(C)C`: the inhibition in test [1] is 1.75%; in test [2] it was 3.52%; in test [3] it was 3.08%.
On to `O=C(c1ccco1)c1cn(CCOc2ccccc2)c2ccccc12`, for which the inhibition in test [1] was 1.36%; in test [2], 1.5%; in test [3] it was -0.07%.
For `CCOc1ccc(-c2nonc2NC(=O)c2ccccc2OC)cc1OCC`, the inhibition in test [1] is 3.08%; in test [2] it was 2.92%; in test [3], 0.46%.
In the case of `O=C(Nc1ccc(N2CCCCC2)c(Cl)c1)c1ccc(Br)o1`, the inhibition in test [1] was 1.4%; in test [2], 2.17%; in test [3], 2.35%.
For the compound `CN(c1ccccc1C(=O)Nc1ccccc1Oc1ccccc1)S(=O)(=O)c1ccccc1`, the results for the inhibition in test [1], in test [2] and in test [3] were 0.02%, 0.41% and 5.08%, respectively.
Take `Fc1ccc(C(OCC2CCCN(Cc3cccc4cccnc34)C2)c2ccc(F)cc2)cc1` (centres undefined): the inhibition in test [1] was 2.49%; in test [2] it was 0.62%; in test [3], -2.6%.
On the same counts, the results for `CCn1c(SCc2ccccc2)nc2c1c(=O)[nH]c(=O)n2C` are -0.07%, -0.05% and -1.06%.
Consider `Nc1ccncc1C(=O)NCCCCN1CCN(c2nsc3ccccc23)CC1`, for which the figures for the inhibition in test [1], in test [2] and in test [3] were -0.32%, 0.47% and -1.16%, respectively.
On the same counts, the results for `CCOc1cc2c(cc1OCC)C(c1ccc(O)c(Cl)c1)NCC2` (centres undefined) are 11.9%, 13.1% and 10.3%.
Take `CCn1c(-c2nonc2N)nc2c(-c3cccc(Cl)c3)ncc(OCCCNCc3cnc(C)nc3N)c21`: the values for the inhibition in test [1], in test [2] and in test [3] were 0.16%, -3.01% and 2.98%, respectively.
On to `COc1ccc2ncc(Cl)c(N3CCC(CCNCc4ccc5c(n4)NC(=O)CS5)CC3)c2c1`, for which the inhibition in test [1] turned out to be 2.36%; in test [2] it was 0.92%; in test [3] it was 3.01%.
In the case of `Clc1cc(Nc2ncnc3sc(C#C[C@H]4CCCN4)cc23)ccc1OCc1cccnc1Cl`, the inhibition turned out to be 3.83% in test [1], 4.71% in test [2] and 3.35% in test [3].
With `COc1ccc2nccc([C@@H](O)CN3CCC(NC(=O)[C@@H]4Cc5ccccc5CN4C(=O)OC(C)(C)C)CC3)c2c1`, the inhibition was found to be 8.19% in test [1], 6.18% in test [2] and 3.12% in test [3].
The corresponding values for `CN(C)CCNCc1cccc(-c2ccc3c(Nc4cc(O)c(Cl)cc4F)ccnc3c2)c1` are 3.57%, 5.09% and 3.04%.
Consider `CO/C(=C\C=C\c1cc2cc(Cl)c(Cl)cc2[nH]1)C(=O)NCCCN1CCC(c2ccccc2)CC1`, for which the values for the inhibition in test [1], in test [2] and in test [3] were 2.73%, 5.04% and 1.33%, respectively.
For `Nc1nc(N)c2cc(S(=O)(=O)c3ccc4ccccc4c3)ccc2n1`, the inhibition in test [1] was determined as 10.7%; in test [2], 18.4%; in test [3] it was 8.89%.
On the same counts, the results for `Cc1c(CNCCCNc2nc3cscc3[nH]2)sc(C(F)F)c1Br` are 6.65%, 4.46% and 2.43%.
Consider `Cc1ccc(Nc2nc3cc(N(C)c4ccnc(Nc5cccc(CS(C)(=O)=O)c5)n4)ccc3o2)cc1`, for which the inhibition in test [1] turned out to be 5.07%; in test [2], 4.21%; in test [3], 4.65%.
For the compound `CC(C)CNCc1ccc(-c2cccc(CN(CCN(C)C)C(=O)NCCc3ccccc3)c2)cc1`, the inhibition in test [1] was -0.22%; in test [2], 1.83%; in test [3], 0.23%.
For the compound `CC1Cc2ccccc2N1S(=O)(=O)c1cc(OCC(F)(F)F)ccc1OCC(F)(F)F` (centres undefined), the inhibition worked out at 4.69% in test [1], 3.54% in test [2] and 3.67% in test [3].
The corresponding values for `COc1ccccc1NC(=O)Nc1cccc(-c2ccc(-c3nc4cccc(C)c4[nH]3)s2)c1` are 3.95%, 6.34% and 3.94%.
On the same counts, the results for `O=C(Nc1ccccc1)N(Cc1ccc(-c2ccc(CNC3CCCC3)cc2)cc1)C1CCN(Cc2ccccc2)CC1` are 4.17%, 3.43% and 2.32%.
Consider `OCCN1CCN(C(=S)Nc2ccccc2)CC1`, for which the results for the inhibition in test [1], in test [2] and in test [3] were 4.19%, 3.14% and 3.02%, respectively.
In the case of `CCCNC(=O)C1Cc2cc(OC)c(OC)cc2C2(N1)C(=O)N(Cc1cccc(OC)c1)c1ccccc12` (centres undefined), the inhibition in test [1] was -1.15%; in test [2] it was 0.36%; in test [3], -0.47%.
Regarding `CN1CCN(c2cc(NC(=O)Nc3cccc(Cl)c3Cl)ccc2Cl)CC1`, the inhibition in test [1] was -2.56%; in test [2], -2.86%; in test [3], -2.68%.
For the compound `O=C(Nc1cccc(Cl)c1Cl)N1CCc2cc3nccc(N4CCN5CCC[C@H]5C4)c3cc21`, the inhibition in test [1] was -0.2%; in test [2], 1.06%; in test [3], 3.39%.
In the case of `COc1cc2nc(N3CCC(CNC(=O)c4cccc5cccnc45)CC3)nc(N)c2cc1OC`, the inhibition was 5.61% in test [1], 4.14% in test [2] and 3.91% in test [3].
Turning to `CCC(=O)Nc1ccc(Nc2nc(C)cc(N3CCCC3)n2)cc1`, the inhibition in test [1] was 3.46%; in test [2], 12.4%; in test [3], 2.39%.
With `CC(=O)c1ccc(-c2ccc(C(=O)NCCCCN3CCC(c4ccc5c(c4OCC(N)=O)CCCC5)CC3)cc2)s1`, the inhibition was determined as 1.36% in test [1], 0.76% in test [2] and 1.72% in test [3].
On the same counts, the results for `CCN(CC)CCN(Cc1ccc(-c2ccc(C(F)(F)F)cc2)cc1)C(=O)Cn1c(SCc2ccc(F)cc2)nc(=O)c2sccc21` are 5.28%, 2.81% and 4.07%.
As for `CCn1c(-c2nonc2N)nc2c(-c3cccc(Cl)c3)ncc(OCCCNCCc3c[nH]cn3)c21`, the inhibition in test [1] was determined as 4.7%; in test [2], 4.78%; in test [3], 3.45%.
On the same counts, the results for `Cc1ccc(/C=C/C(=O)NC2CCC(N3CCC(c4ccccc4C)CC3)CC2)cc1C` (centres undefined) are 4.77%, 4.56% and 1.93%.
`COc1ccc2nccc([C@@H](O)CN3CCC(NCc4[nH]c5ccccc5c4F)CC3)c2c1`: the inhibition is 9.88% in test [1], 9.58% in test [2] and 1.18% in test [3].

Broadly, the inhibition is the drop in the measured response relative to a control, in per cent.
